# Test results from PubChem BioAssay AID1159580 (chemical genetic matrix, 2015).
# “And” between values parts separate entries of the source, which are not always exact repeats. Identical values can stand only once. In all, about 5,500 compounds went through this assay and about 2,000 (36%) were called active. Roughly 18% stayed inconclusive and do not appear here. Some of the results follow. Unmarked numbers belong to inactive results. No stated cut-off is given here; in the data, active means normalized growth mostly below about 0.91 (no sharp cut-off); inconclusive means no clear call, values can overlap the other calls; inactive means mostly above about 0.92.
# Assay: chemical genetic growth profiling, strain panel (AID 1159580);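 further: tested at 20 µM; growth read once vehicle control cultures reached saturation at 30 °C; 1 = growth at the plate median or of vehicle wells; lower values mean less growth of the strain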
# Conditions: S. cerevisiae deletion strains, growth OD
structure (smiles),measurement,setting,value
CC(CN1c2ccccc2Sc2ccccc21)N(C)C (configuration not stated),normalized growth,"locus YAL021C, strain ccr4, hits give low values",0.902 (active)
same,normalized growth,"locus YAL026C, strain drs2, hits give low values",0.721 (active)
same,normalized growth,"locus YAL030W, strain snc1, hits give low values",0.973
same,normalized growth,"locus YAL040C, strain CLN3, hits give low values",0.985
same,normalized growth,"locus YBL061C, strain skt5, hits give low values",0.924
same,normalized growth,"locus YBR009C, strain hhf1, hits give low values",0.954
same,normalized growth,"locus YBR021W, strain FUR4, hits give low values",0.938
same,normalized growth,"locus YBR023C, strain chs3, hits give low values",0.927
same,normalized growth,"locus YBR171W, strain sec66, hits give low values",0.988
same,normalized growth,"locus YBR229C, strain ROT2, hits give low values",0.95
same,normalized growth,"locus YBR231C, strain swc5, hits give low values",0.95
same,normalized growth,"locus YBR279W, strain paf1, hits give low values",0.966
same,normalized growth,"locus YCL011C, strain gbp2, hits give low values",0.981
same,normalized growth,"locus YCL016C, strain dcc1, hits give low values",0.975
same,normalized growth,"locus YCL061C, strain MRC1 (second series), hits give low values",0.998
same,normalized growth,"locus YCL069W, strain vba3, hits give low values",0.938
same,normalized growth,"locus YCR088W, strain abp1, hits give low values",0.988
same,normalized growth,"locus YDL005C, strain med2, hits give low values",1
same,normalized growth,"locus YDL035C, strain GPR1, hits give low values",0.966
same,normalized growth,"locus YDL040C, strain nat1, hits give low values",0.982
same,normalized growth,"locus YDL074C, strain BRE1, hits give low values",0.906
same,normalized growth,"locus YDL101C, strain DUN1, hits give low values",0.944
same,normalized growth,"locus YDL134C, strain PPH21, hits give low values",0.979
same,normalized growth,"locus YDL185W, strain tfp1, hits give low values",0.978
same,normalized growth,"locus YDL192W, strain arf1, hits give low values",0.982
same,normalized growth,"locus YDR001C, strain nth1, hits give low values",0.983
same,normalized growth,"locus YDR069C, strain doa4, hits give low values",0.946
same,normalized growth,"locus YDR101C, strain arx1, hits give low values",0.914 (active)
same,normalized growth,"locus YDR137W, strain rgp1, hits give low values",1.25 [resistant] (active)
same,normalized growth,"locus YDR150W, strain NUM1, hits give low values",0.99
same,normalized growth,"locus YDR159W, strain sac3, hits give low values",0.968
same,normalized growth,"locus YDR162C, strain NBP2, hits give low values",0.982
same,normalized growth,"locus YDR195W, strain ref2",1.14
same,normalized growth,"locus YDR297W, strain sur2, hits give low values",0.937
same,normalized growth,"locus YDR318W, strain mcm21, hits give low values",0.95
same,normalized growth,"locus YDR334W, strain swr1, hits give low values",0.985
same,normalized growth,"locus YDR335W, strain msn5, hits give low values",0.94
same,normalized growth,"locus YDR363W, strain ESC2, hits give low values",0.993
same,normalized growth,"locus YDR388W, hits give low values",0.977
same,normalized growth,"locus YDR392W, strain spt3, hits give low values",1.07
same,normalized growth,"locus YDR502C, strain sam2, hits give low values",0.948
same,normalized growth,"locus YEL003W, strain gim4, hits give low values",0.926
same,normalized growth,"locus YEL037C, strain rad23, hits give low values",0.972
same,normalized growth,"locus YEL061C, strain CIN8 (second series), hits give low values",0.975
same,normalized growth,"locus YEL061C, strain CIN8, hits give low values",0.977
same,normalized growth,"locus YER002W, strain NOP16, hits give low values",0.978
same,normalized growth,"locus YER015W, strain faa2, hits give low values",0.901 (active)
same,normalized growth,"locus YER016W, strain bim1, hits give low values",0.988
same,normalized growth,"locus YER110C, hits give low values",0.971
same,normalized growth,"locus YER111C, strain swi4, hits give low values",0.98
same,normalized growth,"locus YER155C, strain BEM2 (second series), hits give low values",0.816 (active)
same,normalized growth,"locus YER155C, strain BEM2, hits give low values",0.987
same,normalized growth,"locus YER167W, strain BCK2, hits give low values",0.986
same,normalized growth,"locus YFR010W, strain ubp6, hits give low values",0.88 (active)
same,normalized growth,"locus YGL078C, strain dbp3, hits give low values",0.972
same,normalized growth,"locus YGL086W, strain mad1, hits give low values",0.936
same,normalized growth,"locus YGL167C, strain pmr1, hits give low values",0.987
same,normalized growth,"locus YGL173C, strain kem1, hits give low values",0.926
same,normalized growth,"locus YGL227W, strain vid30, hits give low values",0.974
same,normalized growth,"locus YGL240W, strain doc1, hits give low values",0.864 (active)
same,normalized growth,"locus YGL248W, strain PDE1, hits give low values",0.945
same,normalized growth,"locus YGL253W, strain hxk2, hits give low values",0.963
same,normalized growth,"locus YGR135W, strain pre9, hits give low values",1
same,normalized growth,"locus YGR229C, strain SMI1, hits give low values",0.954 and 0.981
same,normalized growth,"locus YGR252W, strain gcn5, hits give low values",0.815
same,normalized growth,"locus YHR013C, strain ard1, hits give low values",1.01
same,normalized growth,"locus YHR027C, strain rpn1, hits give low values",0.927
same,normalized growth,"locus YHR030C, strain SLT2, hits give low values",0.99 and 1.04
same,normalized growth,"locus YHR079C, strain IRE1 (second series), hits give low values",0.957
same,normalized growth,"locus YHR079C, strain IRE1, hits give low values",1.07
same,normalized growth,"locus YHR094C, strain hxt1, hits give low values",0.974
same,normalized growth,"locus YHR129C, strain ARP1, hits give low values",0.985
same,normalized growth,"locus YHR142W, strain chs7, hits give low values",0.879
same,normalized growth,"locus YHR200W, strain rpn10, hits give low values",0.966
same,normalized growth,"locus YIL066C, strain RNR3, hits give low values",0.917
same,normalized growth,"locus YIL073C, strain SPO22, hits give low values",0.968
same,normalized growth,"locus YIL125W, strain kgd1, hits give low values",0.963
same,normalized growth,"locus YIR030C, strain dcg1, hits give low values",0.98
same,normalized growth,"locus YJL092W, strain hpr5, hits give low values",0.949
same,normalized growth,"locus YJL095W, strain BCK1 (second series), hits give low values",0.96
same,normalized growth,"locus YJL095W, strain BCK1, hits give low values",0.906 and 1.01
same,normalized growth,"locus YJL115W, strain asf1, hits give low values",0.974
same,normalized growth,"locus YJL129C, strain trk1, hits give low values",1.02
same,normalized growth,"locus YJL134W, strain LCB3, hits give low values",0.984
same,normalized growth,"locus YJL154C, strain vps35, hits give low values",0.973
same,normalized growth,"locus YJL164C, strain tpk1, hits give low values",0.964
same,normalized growth,"locus YJL166W, strain qcr8, hits give low values",0.896 (active)
same,normalized growth,"locus YJL168C, strain set2, hits give low values",0.983
same,normalized growth,"locus YJL187C, strain SWE1 (second series), hits give low values",0.894
same,normalized growth,"locus YJR043C, strain POL32, hits give low values",0.968
same,normalized growth,"locus YJR066W, strain TOR1, hits give low values",0.972
same,normalized growth,"locus YJR075W, strain HOC1, hits give low values",0.981 and 1.01
